The values that follow come from PubChem BioAssay (EPA / NIEHS).

Where a structure was tested more than once in an assay, its records may differ in their call. Activity calls are given as the source filed them. How the source made its calls: active means hit-call score of the fitted dose curve at least 0.9, where 1 is the maximum; inactive means score below 0.9.

Read-out in the test: TIMP metallopeptidase inhibitor 1 (TIMP1), TIMP1 (gene 7076)
Put plainly: BSK_MyoF_TIMP1: BioMAP Diversity Plus: MyoF Assay for TIMP metallopeptidase inhibitor 1 (TIMP1) Biomarker Activity (AID 2284269). The settings on record: primary human lung fibroblasts. Here is the method:
BSK_MyoF is a cell-based, multiplexed-readout assay that uses lung fibroblasts, […], with measurements taken at 24 hours after chemical dosing in a microplate: 96-well plate.BSK_MyoF_TIMP1 is an assay component measured in the BSK_MyoF assay. It measures TIMP-1 antibody related to regulation of gene expression using ELISA technology.Data from the assay component BSK_MyoF_TIMP1 was analyzed at the endpoint, BSK_MyoF_TIMP1, in the positive analysis fitting direction relative to DMSO as the negative control and baseline of activity. Using a type of binding reporter, gain or loss-of-signal activity can be used to understand protein changes. To generalize the intended target to other relatable targets, this assay endpoint is annotated to the 'protease' intended target family, where the subfamily is 'matrix metalloproteinase'.
The levels of cell surface (or secreted, indicated by the prefix "s") biomarker endpoints were measured by ELISA. Overt cytotoxicity to cells in confluent adherent cultures (all systems other than the BT system) was assessed by measuring total protein levels using sulforhodamine B (SRB) staining in parallel cultures at the time of biomarker measurements, indicated as SRB endpoints. For proliferation assays for adherent cell types, individual cell types are cultured at sub-confluence and relative cell numbers quantified by SRB staining at time points optimized for each system (48 h: 3C and CASM3C systems; 72 h: BT and HDF3CGF systems; 96 h: SAg system). SRB was performed by staining cells with 0.1% SRB after fixation with 10% TCA and reading wells at 560 nm.Viability and proliferation of PBMC (T cells) was quantified by Alamar Blue reduction for the SAg and BT systems. For PBMC viability (referred to as PBMC Cytotoxicity within the assay endpoint names), cells were plated (75,000/well in a 96-well plate) and then chemical samples added for 1 h before addition of activators, SEB and TSST-1 (20 ng/mL final concentration each). Cells were incubated for 90 h. Then, Alamar Blue (20 uL/well) (Invitrogen, Cat DAL1100) was added for 6 h, and the plates were read with a fluorescence microplate reader at 546/580 nm (excitation/emission). For PBMC proliferation, cells were plated and activated as above but incubated for only 16 h prior to addition of Alamar Blue. Plates were read after 6 h.
On to `CC(C)(C)C(=O)CCl`, for which the result was inactive.
Consider `CCCCCCCCCCCC#N`, for which the half-maximal activity concentration (AC50) was 31.4 µM (active).
With `CC(C)(c1cc(Cl)c(O)c(Cl)c1)c1cc(Cl)c(O)c(Cl)c1`, the half-maximal activity concentration (AC50) is 9.55 µM (active).
For the compound `COC(C)(C)CCC[C@H](C)C/C=C/C(C)=C/C(=O)OC(C)C`, the result was inactive.
Turning to `O=[N+]([O-])C=Cc1ccccc1`, the half-maximal activity concentration (AC50) is 13.2 µM (active).
`CNC(=O)Oc1cc(C)c(SC)c(C)c1`: the outcome was inactive.
With `CC(C)CCCCCCCOP(=O)(Oc1ccccc1)Oc1ccccc1`, the AC50 was 20 µM (active).
With `CC(C)COP(=O)(OCC(C)C)OCC(C)C`, the outcome was inactive.
The same measure, in the same setting: as for `CCc1cc(C)cc(CC)c1-c1c(OC(=O)C(C)(C)C)n2n(c1=O)CCOCC2`, the entry is “inactive”.
Regarding `O=C1C=CC(=O)C=C1`, the AC50 was 30.3 µM (active) and the result was inactive.
As to `O=c1c2ccccc2c(=O)c2c1cc(Cl)c1[nH]c3c([nH]c12)c(Cl)cc1c(=O)c2ccccc2c(=O)c13`, the result was inactive.
For the compound `c1ccc(Nc2ccc3ccccc3c2)cc1`, the half-maximal activity concentration (AC50) is 34.4 µM (active).
For `C=CC(=O)OCC(CC)CCCC` (stereo unspecified), the result was inactive.
On the same count and under the same terms, as for `Clc1ccc(-c2ccccc2)cc1`, the entry is “inactive”; as for `CC(C)CCCCCCCOC(=O)c1ccccc1C(=O)OCCCCCCCC(C)C`, “inactive”.
Same read-out and setting: as for `CCCOC(=O)c1ccccc1C(=O)OCCC`, the entry is “inactive”; as for `O=S(=O)(c1ccccc1)c1ccccc1`, “inactive”.
The same measure, in the same setting: as for `CC(=O)/C=C/c1ccccc1`, the entry is “inactive”.
For `O=C1C(Cl)=C(Cl)C(=O)C(Cl)=C1Cl`, the half-maximal activity concentration (AC50) is 28 µM (active).
Regarding `O=c1[nH]c(Cl)c(Cl)cc1Cl`, the result was inactive.
As for `COCC(=O)N(c1c(C)cccc1C)N1CCOC1=O`, the outcome was inactive.
Same read-out and setting: the value for `Nc1ccc(-c2ccc(N)c(N)c2)cc1N` was “inactive”.
The same measure, in the same setting: the value for `O=P1(NCCCl)OCCCN1CCCl` (stereo unspecified) was “inactive”; that for `Oc1cc(Cl)ccc1Cl` was “inactive”.
As to `CC(C)(C)C(O)C(Oc1ccc(-c2ccccc2)cc1)n1cncn1` (stereo unspecified), the AC50 is 17.1 µM (active).
Take `Cc1ccc(OP(=O)(Oc2ccc(C)cc2)Oc2ccc(C)cc2)cc1` (tested in a mixture with another compound): the result was inactive.
As to `CCC(C)c1cc([N+](=O)[O-])cc([N+](=O)[O-])c1OC(=O)C=C(C)C` (stereo unspecified), the AC50 is 13.5 µM (active).
Turning to `C=CCN(CC=C)C(=O)C(Cl)Cl`, the outcome was inactive.
On the same count and under the same terms, as for `CC1(C)[C@H](C(=O)O[C@H](C#N)c2cccc(Oc3ccccc3)c2)[C@@H]1C=C(Br)Br`, the entry is “inactive”; as for `O=C(O)CCCc1ccc(N(CCCl)CCCl)cc1`, “inactive”.

Usually AC50 stands for the concentration at which the activity in the assay is half-maximal.
